# Laboratory results reported in PubChem BioAssay AID1878 (Sanford-Burnham Center for Chemical Genomics, 2009).
# Hit rate of the full screen: of about 1,000 compounds, about 200 (20%) were called active. A selection follows. Measured potencies and affinities stand elsewhere. Values without a mark were called inactive. No stated cut-off is given here; in the data, active means inhibition above about 55%; inactive means the rest.
# Molecular target: Dual specificity protein phosphatase 3 (Homo sapiens) (UniProt P51452)
# Sequence (P51452 whole entry, looked up): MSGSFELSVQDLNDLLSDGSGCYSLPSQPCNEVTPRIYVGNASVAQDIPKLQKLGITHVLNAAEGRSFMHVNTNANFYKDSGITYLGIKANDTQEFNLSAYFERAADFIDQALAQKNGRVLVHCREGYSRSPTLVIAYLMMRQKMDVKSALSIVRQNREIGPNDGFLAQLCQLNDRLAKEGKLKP
# Assay: VHR1 phosphatase inhibitors, biochemical (AID 1878)
# Conditions: recombinant VHR phosphatase, fluorogenic substrate; at 13.3 µM; active compounds read high
row,Compound,inhibition
1,Oc1ccccc1/C=N/Nc1cc(N2CCCC2)nc(N2CCCC2)n1,-15.5%
2,Cc1ccc(CNCc2ccco2)cc1,-2.3%
3,COc1ccc(NC(=O)NCCN2CCCCC2)cc1,-10.3%
4,CCOC(=O)c1sc(=NC(=O)c2c(F)cccc2F)n(C)c1C,26.7%
5,Cc1cc(C(=O)O)ccc1-c1ccc(/C=C2\SC(=O)N(CC(=O)Nc3ccc4c(c3)OCO4)C2=O)o1,96.8% (active)
6,COc1cc(CNc2ccc(N3CCN(C(C)=O)CC3)cc2)ccc1OCc1ccc(F)cc1,-8.4%
7,COCCN(C(=O)c1ccc(OC2CCN(S(=O)(=O)N(C)C)CC2)cc1)C(C)C,-6.4%
8,CC(O)CNc1nc2c(c(=O)n(Cc3ccc(Cl)cc3)c(=O)n2C)n1C (stereo unspecified),27.1%
9,CC(C)c1ccc(NC(=O)N2CCN(S(=O)(=O)c3ccccc3)CC2)cc1,0%
10,COc1ccccc1-c1cc(C(=O)Nc2cccnc2Cl)no1,12.2%
11,O=C1CCCN1CCCNC(=S)Nc1ccc(F)c(Cl)c1,58.6% (active)
12,COc1cc(/C=C(\C#N)C(=O)Nc2ccc(C(=O)O)cc2)ccc1OC(=O)c1cccc(F)c1,67.8% (active)
13,CC(C)NC(=O)CN1C(=O)CSc2ccc(S(=O)(=O)N3CCCC3)cc21,15.9%
14,CN1CCCN(C(=O)c2cccc(Cl)c2)CC1,-8.6%
15,CC(=O)Nc1ccc(N2C(=O)CSC2c2cccc(Br)c2)cc1 (stereo unspecified),1.4%
16,Cc1ccc(-n2cccn2)c([C@@H]2C[C@H]3CN(C)C(=O)[C@]34CCCN24)c1,-6.3%
17,CCc1nnc(NC(=O)CCNC(=O)c2ccco2)s1,-5.4%
18,CC(NC(=O)C(=O)N1CCCCC1)C(c1cccs1)N1CCN(C)CC1 (stereo unspecified),-4.5%
19,COc1ccc(NC(=O)CN(C)S(=O)(=O)c2ccc3[nH]c(=O)oc3c2)cc1,12.6%
20,CCN(CC)C(=O)Cn1cc(C(=O)C(=O)NCCCN2CCCCC2)c2ccccc21,1.8%
21,C=C(C)CCC(C)N1CCC(n2nccc2NC(=O)CCCc2ccccc2)CC1 (stereo unspecified),-2.3%

row,Compound,inhibition
1,Cc1cc2nc(/C=C/c3nc4cc(C)c(C)cc4[nH]3)[nH]c2cc1C,82.4% (active)
2,CCn1c(=O)n(CC)c2cc(N3CCCC3)c(NC(=O)c3cccc(OC)c3)cc21,0.2%
3,CCOC(=O)c1cc(/C(C)=N/OC(=O)c2ccc(C(C)(C)C)cc2)on1,0.2%
4,COc1ccc(Cl)cc1NCCC(O)c1ccc(F)cc1 (stereo unspecified),-9.5%
5,NS(=O)(=O)c1ccc(NC(=O)c2cccc(N3C(=O)c4ccccc4C3=O)c2)cc1,93.1% (active)
6,COCCNC(=O)CN1N=C(c2ccc(C)cc2)CCC1=O,6.3%
7,N#C/C(=C\c1ccc(OCc2ccc(Cl)cc2)cc1)C(=O)Nc1cccc(C(=O)O)c1,84.9% (active)
8,Cc1cccc(CC(=O)Nc2cccnc2)c1,-5.3%
9,O=C(C1CCN(S(=O)(=O)c2cccs2)CC1)N1CCc2ccccc2C1,-7.4%
10,Cn1nc([N+](=O)[O-])c2c(-c3nc4ccccc4s3)c(N)n(C3CCCCC3)c2c1=O,97.9% (active)
11,CCn1cc(CCC(=O)NCCN2CCOCC2)c2ccccc21,-13.7%
12,O=C(N/N=C/c1cccc([N+](=O)[O-])c1)c1cc2c(ccc3ccccc32)o1,98% (active)
13,Cc1ccc(C)c(N(CC(=O)NC2CCCC2)C(=O)CNC(=O)c2cccs2)c1,-6.9%
14,O=C(NCc1ccc(F)cc1)C(=O)c1cn(CC(=O)N2CCCC2)c2ccccc12,-3%
15,O=C(O)CCCNc1cc(N2CCC3(CC2)OCCO3)c2noc3c2c1C(=O)c1ccccc1-3,12.8%
16,CN(C)c1nc(N(C)C)nc(N(C#N)Cc2ccc(Cl)cc2)n1,2%
17,CCN1CCN(CC(=O)Nc2nc3ccc(C)cc3s2)CC1,-5.5%
18,CC(C)(C)CN1CCC(Oc2cccc(C(=O)N3CCNC(=O)C3(C)C)c2)CC1,6.9%
19,O=C(/C=C/c1c(Cl)nc2ccccn12)N1CCN(c2ccc(F)cc2)CC1,26.8%
20,COc1cccc(N2CCN(c3ccc4nnc(CCC(=O)Nc5ccc(F)cc5F)n4n3)CC2)c1,6.6%
21,O=C(O)C(CCCCNS(=O)(=O)c1ccc(F)cc1)NS(=O)(=O)c1ccc(F)cc1 (stereo unspecified),-6.2%

row,Compound,inhibition
1,COc1cc(CCNC(=O)c2ccccc2NC(=O)C2=C(C)OCCS2)cc(OC)c1OC,-10.3%
2,Cc1ccc(S(=O)(=O)N(C)C)cc1NC(=O)CN1CCCC1,-0.5%
3,CC1=CC(=C2C=CC(=O)C=C2)C=C(C)N1C,4.7%
4,CSCC(C)N1CCC(N2CCC(C(=O)NCc3ccccn3)CC2)CC1 (stereo unspecified),-9.9%
5,COc1ccccc1Nc1nn2c(=O)c3ccc(C(=O)NCc4cccnc4)cc3nc2s1,97.1% (active)
6,Cc1[nH]c(=O)[nH]c(=O)c1S(=O)(=O)Nc1ccc(Br)cc1F,4.3%
7,COc1ccc(-c2nn(CCC#N)cc2C(=O)Nc2ccccc2Cl)cc1,2.2%
8,O=C(CSc1nnc(-c2ccccc2)o1)c1ccc2c(c1)OCCO2,-8.7%
9,O=C(O)C1Nc2c(Cl)cc(Cl)cc2C2C=CCC12 (stereo unspecified),89.8% (active)
10,CCN1CCN(Cc2nnc(-c3ccc(C)cc3)o2)CC1,-3.3%
11,O=C(O)Cn1nc2c3c(cccc3c1=O)-c1ccccc1-2,-3.4%
12,Cc1ccccc1S(=O)(=O)Cc1ccc(C(=O)NCCCN2CCCC2)o1,-7.1%
13,CC(=O)c1ccc(NC(=O)CSc2nc(C)cc(C)c2C(N)=O)cc1,-9.9%
14,COc1ccc(NCCC(O)c2ccc(Cl)cc2)cc1 (stereo unspecified),-2%
15,O=C(Nc1ccc(N2CCCCC2)cc1)c1ccc([N+](=O)[O-])o1,14.3%
16,C/C(=N\NC(=O)CNC(=O)c1cccc(F)c1)c1ccc2ccccc2c1,1.1%
17,S=C(c1ccc(OCc2ccccc2)cc1)N1CCCC1,7.3%
18,COc1cccc(-c2cc(C(=O)N3CCc4ccccc4C3)[nH]n2)c1,6.6%
19,COc1ccc(CCNC(=O)CCNC(=O)N2CC(=O)Nc3ccccc32)cc1OC,-7.1%
